Results taken from PubChem BioAssay (EPA / NIEHS).
Where “and” joins values, the source holds several entries; their conditions need not be identical. Equal values may be shown once. Records with an inconclusive call do not appear. Some compounds were tested as several samples or in several runs, with calls that do not always agree. Calls of active or inactive are those of the source. How the source made its calls, unless noted: active means hit-call score of the fitted dose curve at least 0.9, where 1 is the maximum; inactive means score below 0.9.

What was measured:
[1] = read-out: E-selectin (Homo sapiens) (UniProt P16581); test: BSK_SAg_Eselectin: BioMAP Diversity Plus: SAg Assay for Eselectin Biomarker Activity (AID 2283091); conditions: primary human HUVEC with PBMC; actives raise or lower the signal
Method in brief: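 Primary human endothelial cells and peripheral blood mononuclear cells were co-cultured and exposed to chemical for 24 hours. E-selectin levels were then quantified by ELISA, with bidirectional curve fitting normalised to DMSO controls.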

[2] = read-out: Monokine induced gamma interferon (MIG), CXCL9 (gene 4283); test: BSK_SAg_MIG: BioMAP Diversity Plus: SAg Assay for Monokine induced gamma interferon (MIG) Biomarker Activity (AID 2283092); conditions: primary human HUVEC with PBMC; actives raise or lower the signal
Method in brief: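 Measures CXCL9 protein by ELISA in a human vascular primary-cell co-culture (umbilical vein endothelium with PBMC) 24 h after chemical addition. Activity is scored up or down from the DMSO control.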

[3] = BSK_SAg_PBMCCytotoxicity: PBMC Cytotoxicity Assessment in the BioMAP Diversity Plus: SAg Assay (AID 2283093); conditions: primary human HUVEC with PBMC;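 further: PBMC viability measured as Alamar Blue reduction fluorescence at 546/580 nm; fitted both ways against DMSO so a hit may be loss or gain of signal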;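 on AC50: PBMC superantigen activated with SEB plus TSST-1 one hour after compound addition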
Method in brief: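 Human umbilical vein endothelial cells co-cultured with PBMC; PBMC (75,000/well) pre-treated with compound 1 h, then activated with SEB and TSST-1 (20 ng/mL final each) for 90 h. Alamar Blue added 6 h, fluorescence 546/580 nm; bidirectional fit versus DMSO.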

[4] = read-out: Interleukin-8 (IL8), CXCL8 (gene 3576); test: BSK_SAg_IL8: BioMAP Diversity Plus: SAg Assay for Interleukin-8 (IL8) Biomarker Activity (AID 2283094); conditions: primary human HUVEC with PBMC; actives raise or lower the signal
Method in brief: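 Human umbilical vein endothelial cells co-cultured with PBMC, stimulated with superantigen; IL-8 measured by ELISA 24 h after chemical dosing. Bidirectional fitting versus DMSO; SRB staining in parallel cultures tracks cytotoxicity.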

[5] = BSK_SAg_SRB: Viability Assessment in the BioMAP Diversity Plus: SAg Assay (AID 2283096); conditions: primary human HUVEC with PBMC;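 further: cells read one day after compound addition; hits may be either gain or loss of signal compared with DMSO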
Method in brief: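 Endothelial/PBMC primary human co-culture; compound 24 h; fix 10% TCA, stain 0.1% SRB, A560; protein content as cytotoxicity proxy; bidirectional curve fit, DMSO = baseline.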

[6] = biological target: human CYP19A1, CYP19A1 (gene 1588) (UniProt P11511); test: NVS_ADME_hCYP19A1: NovaScreen (NVS) CYP450-related Enzyme Activity (ADME) Assay for human CYP19A1 (AID 2283098; active means hit-call score of the fitted dose curve at least 0.9, where 1 is the maximum;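 on AC50: potency for inhibitors seen as loss of fluorescent enzyme signal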)
Sequence of human CYP19A1, CYP19A1 (gene 1588) (P11511 whole entry, looked up): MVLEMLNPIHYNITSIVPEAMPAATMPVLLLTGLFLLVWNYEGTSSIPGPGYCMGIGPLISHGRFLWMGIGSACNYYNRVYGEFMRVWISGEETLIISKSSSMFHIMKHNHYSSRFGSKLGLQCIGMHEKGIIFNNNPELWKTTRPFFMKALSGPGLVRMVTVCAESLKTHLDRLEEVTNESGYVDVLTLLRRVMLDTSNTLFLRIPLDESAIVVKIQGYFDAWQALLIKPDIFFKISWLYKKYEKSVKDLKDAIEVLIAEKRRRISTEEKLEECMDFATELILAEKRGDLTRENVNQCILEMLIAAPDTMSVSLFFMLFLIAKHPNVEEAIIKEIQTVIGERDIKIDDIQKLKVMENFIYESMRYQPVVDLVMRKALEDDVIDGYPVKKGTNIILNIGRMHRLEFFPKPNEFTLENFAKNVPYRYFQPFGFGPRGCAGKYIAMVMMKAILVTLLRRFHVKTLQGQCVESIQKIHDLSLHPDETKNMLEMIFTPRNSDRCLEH
Method in brief: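 Cell-free enzyme assay with recombinant protein and a specific fluorogenic substrate, read by fluorescence intensity 0.5 h after dosing. Primary screen ran in duplicate at 10 uM; actives were retested in concentration series. Loss of signal versus acetonitrile baseline.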

[7] = biological target: Cytochrome P450 2C19 (Homo sapiens) (UniProt P33261); test: NVS_ADME_hCYP2C19: NovaScreen (NVS) CYP450-related Enzyme Activity (ADME) Assay for human CYP2C19 (AID 2283113; active means hit-call score of the fitted dose curve at least 0.9, where 1 is the maximum;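 further: potency for inhibition seen as loss of fluorescent signal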)
Method in brief: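 Chemicals first screened in duplicate at 10 uM against recombinant human enzyme produced in insect cells; confirmed actives then run as concentration series. Fluorogenic substrate turnover read by fluorescence after 1 h, normalised to acetonitrile.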

[8] = biological target: rat CYP2A1, Cyp2a1 (gene 24894) (UniProt P11711); test: NVS_ADME_rCYP2A1: NovaScreen (NVS) CYP450-related Enzyme Activity (ADME) Assay for rat CYP2A1 (AID 2283114)
Sequence of rat CYP2A1, Cyp2a1 (gene 24894) (P11711 whole entry, looked up): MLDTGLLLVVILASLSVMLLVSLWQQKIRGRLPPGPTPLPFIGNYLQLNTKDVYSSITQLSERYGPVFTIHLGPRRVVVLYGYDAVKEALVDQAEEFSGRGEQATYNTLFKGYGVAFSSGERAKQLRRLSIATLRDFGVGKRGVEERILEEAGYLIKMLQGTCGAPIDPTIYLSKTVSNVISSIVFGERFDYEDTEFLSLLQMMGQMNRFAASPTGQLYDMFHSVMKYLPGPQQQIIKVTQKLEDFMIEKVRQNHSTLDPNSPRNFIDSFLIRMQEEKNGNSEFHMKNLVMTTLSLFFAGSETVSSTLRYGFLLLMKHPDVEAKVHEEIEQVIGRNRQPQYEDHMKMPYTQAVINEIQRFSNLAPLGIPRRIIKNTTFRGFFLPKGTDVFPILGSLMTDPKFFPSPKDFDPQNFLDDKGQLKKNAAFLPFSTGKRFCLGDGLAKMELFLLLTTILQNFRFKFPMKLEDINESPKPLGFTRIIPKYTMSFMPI
Method in brief: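 Recombinant rat CYP2A1, cell-free, fluorogenic substrate turnover read by fluorescence intensity 0.75 h after dosing. Primary screen at 10 uM in duplicate; actives rerun as concentration-response up to 20 uM; loss of signal versus acetonitrile control.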

[9] = biological target: rat CYP2A2, Cyp2a2 (gene 24895) (UniProt P15149); test: NVS_ADME_rCYP2A2: NovaScreen (NVS) CYP450-related Enzyme Activity (ADME) Assay for rat CYP2A2 (AID 2283116; active means hit-call score of the fitted dose curve at least 0.9, where 1 is the maximum)
Sequence of rat CYP2A2, Cyp2a2 (gene 24895) (P15149 whole entry, looked up): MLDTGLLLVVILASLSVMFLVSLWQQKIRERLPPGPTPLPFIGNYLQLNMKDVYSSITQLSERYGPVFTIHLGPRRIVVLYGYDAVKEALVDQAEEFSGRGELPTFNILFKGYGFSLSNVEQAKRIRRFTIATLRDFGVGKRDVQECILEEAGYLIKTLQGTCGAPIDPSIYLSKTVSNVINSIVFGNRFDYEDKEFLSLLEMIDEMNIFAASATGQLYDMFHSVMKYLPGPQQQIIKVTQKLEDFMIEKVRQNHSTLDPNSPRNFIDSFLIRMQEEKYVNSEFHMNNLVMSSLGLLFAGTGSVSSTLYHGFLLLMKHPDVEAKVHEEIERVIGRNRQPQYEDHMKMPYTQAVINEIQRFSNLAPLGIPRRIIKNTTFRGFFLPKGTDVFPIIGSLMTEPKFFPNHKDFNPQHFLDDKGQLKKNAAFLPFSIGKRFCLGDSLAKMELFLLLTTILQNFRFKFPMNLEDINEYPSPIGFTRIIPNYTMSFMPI
Method in brief: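 Cell-free recombinant rat CYP2A2 activity with fluorogenic substrate, fluorescence read 0.2 h after dosing. Chemicals screened at 10 uM in duplicate, hits then run in concentration-response up to 20 uM; signal loss versus acetonitrile baseline.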

[10] = biological target: rat CYP2C13, Cyp2c13 (gene 171521) (UniProt P20814); test: NVS_ADME_rCYP2C13: NovaScreen (NVS) CYP450-related Enzyme Activity (ADME) Assay for rat CYP2C13 (AID 2283121; active means hit-call score of the fitted dose curve at least 0.9, where 1 is the maximum)
Sequence of rat CYP2C13, Cyp2c13 (gene 171521) (P20814 whole entry, looked up): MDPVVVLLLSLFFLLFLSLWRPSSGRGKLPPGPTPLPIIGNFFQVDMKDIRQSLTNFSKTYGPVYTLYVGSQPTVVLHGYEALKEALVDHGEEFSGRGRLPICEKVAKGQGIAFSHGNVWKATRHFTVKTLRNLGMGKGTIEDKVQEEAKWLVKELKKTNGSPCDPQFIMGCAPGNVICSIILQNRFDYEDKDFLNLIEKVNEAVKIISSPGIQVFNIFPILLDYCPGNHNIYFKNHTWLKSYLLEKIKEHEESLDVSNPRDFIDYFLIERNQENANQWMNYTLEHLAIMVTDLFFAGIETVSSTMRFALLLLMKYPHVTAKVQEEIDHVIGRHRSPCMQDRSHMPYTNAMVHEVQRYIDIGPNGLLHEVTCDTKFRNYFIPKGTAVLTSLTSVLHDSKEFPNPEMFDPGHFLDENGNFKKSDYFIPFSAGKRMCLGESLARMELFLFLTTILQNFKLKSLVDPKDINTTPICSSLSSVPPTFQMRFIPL
Method in brief: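 Recombinant rat CYP2C13 with fluorogenic substrate, 0.75 h cell-free incubation; primary screen in duplicate at 10 uM, actives followed in concentration series. Fluorescence loss relative to acetonitrile control indicates inhibition.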

[11] = read-out: Monocyte Chemoattractant Protein-1 (MCP1), CCL2 (gene 6347); test: BSK_SAg_MCP1: BioMAP Diversity Plus: SAg Assay for Monocyte Chemoattractant Protein-1 (MCP1) Biomarker Activity (AID 2283090); conditions: primary human HUVEC with PBMC; actives raise or lower the signal
Method in brief: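 MCP-1 levels in the endothelial–PBMC SAg co-culture were quantified by ELISA at 24 h post-dosing; both increases and decreases versus DMSO scored. Cytotoxicity monitored by SRB total protein in parallel cultures.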

[12] = biological target: human CYP2D6, CYP2D6 (gene 1565) (UniProt P10635); test: NVS_ADME_hCYP2D6: NovaScreen (NVS) CYP450-related Enzyme Activity (ADME) Assay for human CYP2D6 (AID 2283107; active means hit-call score of the fitted dose curve at least 0.9, where 1 is the maximum)
Method in brief: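 Compounds were first tested in duplicate at 10 uM against recombinant enzyme produced in insect cells, with substrate turnover measured by fluorescence after 1 hour. Decreased signal, referenced to acetonitrile vehicle, was taken as reduced enzyme activity. Active chemicals went on to concentration-response testing.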

[13] = biological target: human CYP2C9, CYP2C9 (gene 1559) (UniProt P11712); test: NVS_ADME_hCYP2C9: NovaScreen (NVS) CYP450-related Enzyme Activity (ADME) Assay for human CYP2C9 (AID 2283108; active means hit-call score of the fitted dose curve at least 0.9, where 1 is the maximum)
Sequence of human CYP2C9, CYP2C9 (gene 1559) (P11712 whole entry, looked up): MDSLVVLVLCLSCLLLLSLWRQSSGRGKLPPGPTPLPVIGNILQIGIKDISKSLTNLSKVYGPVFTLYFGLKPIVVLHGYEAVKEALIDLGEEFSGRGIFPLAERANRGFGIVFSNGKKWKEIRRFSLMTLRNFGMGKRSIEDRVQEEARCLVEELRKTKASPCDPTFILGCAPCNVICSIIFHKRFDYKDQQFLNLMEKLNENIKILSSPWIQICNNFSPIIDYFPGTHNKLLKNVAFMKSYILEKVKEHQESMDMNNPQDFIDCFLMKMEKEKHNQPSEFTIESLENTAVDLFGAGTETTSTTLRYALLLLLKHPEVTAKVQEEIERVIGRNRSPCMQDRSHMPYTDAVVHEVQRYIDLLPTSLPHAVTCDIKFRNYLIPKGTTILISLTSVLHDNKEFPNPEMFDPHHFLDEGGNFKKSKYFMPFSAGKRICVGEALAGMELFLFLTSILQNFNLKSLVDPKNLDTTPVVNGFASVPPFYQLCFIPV
Method in brief: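 Cell-free assay of recombinant human CYP2C9 produced in Sf9 cells, with enzyme activity read by fluorescence intensity 0.75 h after compound addition. Loss of signal versus an acetonitrile negative control indicates inhibition. Primary screen used 10 uM in duplicate; actives were retested in concentration series.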

[14] = biological target: human CYP1A1, CYP1A1 (gene 1543) (UniProt P04798); test: NVS_ADME_hCYP1A1: NovaScreen (NVS) CYP450-related Enzyme Activity (ADME) Assay for human CYP1A1 (AID 2283100; active means hit-call score of the fitted dose curve at least 0.9, where 1 is the maximum)
Sequence of human CYP1A1, CYP1A1 (gene 1543) (P04798 whole entry, looked up): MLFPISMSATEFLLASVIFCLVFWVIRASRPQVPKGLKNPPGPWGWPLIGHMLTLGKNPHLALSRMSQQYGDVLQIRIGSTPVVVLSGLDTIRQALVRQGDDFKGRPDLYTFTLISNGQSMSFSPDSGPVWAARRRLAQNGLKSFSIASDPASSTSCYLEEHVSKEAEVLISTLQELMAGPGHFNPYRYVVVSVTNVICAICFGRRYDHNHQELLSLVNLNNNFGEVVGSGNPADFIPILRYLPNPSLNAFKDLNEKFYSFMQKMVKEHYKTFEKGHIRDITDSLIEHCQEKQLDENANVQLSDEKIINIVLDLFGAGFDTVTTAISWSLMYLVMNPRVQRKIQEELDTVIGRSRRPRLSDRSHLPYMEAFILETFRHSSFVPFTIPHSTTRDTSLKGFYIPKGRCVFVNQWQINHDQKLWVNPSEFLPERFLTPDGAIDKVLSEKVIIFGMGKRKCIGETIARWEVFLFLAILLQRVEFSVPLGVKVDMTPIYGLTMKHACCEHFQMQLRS
Method in brief: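 Compounds first went through duplicate single-concentration testing at 10 uM against purified CYP1A1. Those passing a threshold such as 30% inhibition entered singleton dose-response, highest concentration 20 uM. Signal was fluorescence measured after 1 hour.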

[15] = biological target: human CYP2B6, CYP2B6 (gene 1555) (UniProt P20813); test: NVS_ADME_hCYP2B6: NovaScreen (NVS) CYP450-related Enzyme Activity (ADME) Assay for human CYP2B6 (AID 2283101; active means hit-call score of the fitted dose curve at least 0.9, where 1 is the maximum)
Method in brief: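 Recombinant protein, specific fluorescent substrate, read at 1 h post-dosing. Primary: single 10 uM, duplicate; follow-up: concentration series. Activity = signal loss vs acetonitrile baseline, with positive and negative controls on every plate.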

[16] = biological target: rat CYP2C11, Cyp2c11 (gene 29277) (UniProt P08683); test: NVS_ADME_rCYP2C11: NovaScreen (NVS) CYP450-related Enzyme Activity (ADME) Assay for rat CYP2C11 (AID 2283118; active means hit-call score of the fitted dose curve at least 0.9, where 1 is the maximum)
Sequence of rat CYP2C11, Cyp2c11 (gene 29277) (P08683 whole entry, looked up): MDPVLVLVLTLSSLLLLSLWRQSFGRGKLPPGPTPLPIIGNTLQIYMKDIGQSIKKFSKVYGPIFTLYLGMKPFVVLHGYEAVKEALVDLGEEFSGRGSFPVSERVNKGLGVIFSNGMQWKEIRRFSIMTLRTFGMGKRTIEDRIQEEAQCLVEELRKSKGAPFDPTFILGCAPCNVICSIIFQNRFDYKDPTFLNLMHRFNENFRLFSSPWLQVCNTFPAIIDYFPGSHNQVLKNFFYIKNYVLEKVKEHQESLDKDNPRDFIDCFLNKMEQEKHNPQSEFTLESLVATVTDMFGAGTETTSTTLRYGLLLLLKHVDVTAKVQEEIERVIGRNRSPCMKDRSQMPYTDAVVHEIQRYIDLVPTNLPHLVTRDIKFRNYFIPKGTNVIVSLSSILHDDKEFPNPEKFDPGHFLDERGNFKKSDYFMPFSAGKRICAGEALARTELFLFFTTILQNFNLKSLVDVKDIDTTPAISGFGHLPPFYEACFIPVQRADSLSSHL
Method in brief: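 Cell-free recombinant rat enzyme with fluorescent substrate; readout 0.33 h after dosing, loss of signal versus acetonitrile control. Initial duplicate single-point at 10 uM; actives rerun in concentration series.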

rat CYP2C6, gene 293989 = test: NVS_ADME_rCYP2C6: NovaScreen (NVS) CYP450-related Enzyme Activity (ADME) Assay for rat CYP2C6 (AID 2283120; active means hit-call score of the fitted dose curve at least 0.9, where 1 is the maximum)
Method in brief: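 Cell-free recombinant rat CYP2C6 with fluorogenic substrate, read by fluorescence 1 h after dosing; acetonitrile as negative control. Primary screen at 10 uM in duplicate, actives then in concentration-response up to 20 uM.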

[17] = biological target: Cytochrome P450 3A4 (Homo sapiens) (UniProt P08684); test: NVS_ADME_hCYP3A4: NovaScreen (NVS) CYP450-related Enzyme Activity (ADME) Assay for human CYP3A4 (AID 2283110; active means hit-call score of the fitted dose curve at least 0.9, where 1 is the maximum)
Sequence of Cytochrome P450 3A4 (Homo sapiens) (P08684 whole entry, looked up): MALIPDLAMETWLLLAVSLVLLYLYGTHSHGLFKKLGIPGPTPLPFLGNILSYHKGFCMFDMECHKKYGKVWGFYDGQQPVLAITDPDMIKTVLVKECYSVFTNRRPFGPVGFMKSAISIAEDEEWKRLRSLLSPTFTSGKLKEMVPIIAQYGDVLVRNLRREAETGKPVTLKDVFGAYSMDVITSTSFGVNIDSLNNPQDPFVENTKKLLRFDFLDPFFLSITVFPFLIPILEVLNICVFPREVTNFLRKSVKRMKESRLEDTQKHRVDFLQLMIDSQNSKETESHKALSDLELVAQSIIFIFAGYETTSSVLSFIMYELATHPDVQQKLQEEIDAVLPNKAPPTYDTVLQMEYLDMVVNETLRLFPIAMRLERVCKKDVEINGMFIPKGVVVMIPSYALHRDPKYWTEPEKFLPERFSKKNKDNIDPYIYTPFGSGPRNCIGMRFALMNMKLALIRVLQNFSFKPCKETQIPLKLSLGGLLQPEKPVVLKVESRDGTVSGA
Method in brief: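 Cell-free assay using insect-cell-expressed human CYP3A4 with a fluorogenic substrate; fluorescence intensity was read 0.33 hour after dosing. Loss of signal relative to acetonitrile vehicle indicated inhibition. Primary single-concentration screen at 10 uM, in duplicate, then concentration series.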

[18] = biological target: human CYP1A2, CYP1A2 (gene 1544) (UniProt P05177); test: NVS_ADME_hCYP1A2: NovaScreen (NVS) CYP450-related Enzyme Activity (ADME) Assay for human CYP1A2 (AID 2283102; active means hit-call score of the fitted dose curve at least 0.9, where 1 is the maximum)
Method in brief: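 Compounds were tested at 10 uM in duplicate against recombinant CYP1A2 produced in insect cells. Enzyme activity was measured by fluorescence 0.5 h after dosing, with loss of signal versus acetonitrile control. Active compounds were re-tested in concentration series.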

Measured: AC50

Sequence of E-selectin (Homo sapiens) (P16581 whole entry, looked up): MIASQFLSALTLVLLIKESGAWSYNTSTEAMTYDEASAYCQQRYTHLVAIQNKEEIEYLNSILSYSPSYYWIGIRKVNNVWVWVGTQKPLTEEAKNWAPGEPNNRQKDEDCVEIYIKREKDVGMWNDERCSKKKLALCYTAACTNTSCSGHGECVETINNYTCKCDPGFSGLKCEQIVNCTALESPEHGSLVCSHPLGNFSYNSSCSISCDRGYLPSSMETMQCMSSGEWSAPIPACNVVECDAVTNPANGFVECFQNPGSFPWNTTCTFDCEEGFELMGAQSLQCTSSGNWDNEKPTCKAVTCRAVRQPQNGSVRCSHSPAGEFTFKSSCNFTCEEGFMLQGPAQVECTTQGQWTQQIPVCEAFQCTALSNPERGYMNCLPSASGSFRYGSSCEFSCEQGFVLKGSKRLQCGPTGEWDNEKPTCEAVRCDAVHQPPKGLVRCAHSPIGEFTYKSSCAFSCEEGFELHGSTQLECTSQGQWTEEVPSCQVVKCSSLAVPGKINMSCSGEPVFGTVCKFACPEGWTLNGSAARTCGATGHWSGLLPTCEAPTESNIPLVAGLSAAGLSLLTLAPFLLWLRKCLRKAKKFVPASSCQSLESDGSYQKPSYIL

C[C@]12CC[C@@H]3c4ccc(O)cc4CC[C@H]3[C@@H]1CC[C@@H]2O
inactive: [1] | [3] | [4] | [6] | [8]
active: [2] 20 µM | [5] 10.3 µM | [7] 813 nM and 2.14 µM | [9] 6.22 µM | [10] 492 nM and 892 nM and 748 nM

CC1(C)[C@H](C=C(Cl)Cl)[C@H]1C(=O)OCc1cccc(Oc2ccccc2)c1
inactive: [11] | [1] | [2] | [3] | [4] | [5]

CC(=O)OC(C)(C)C1CC=C(C)CC1 (configuration not stated)
active: [7] 3.56 µM
inactive: [11] | [1] | [2] | [3] | [4] | [5]

O=[N+]([O-])c1cc(N(CCO)CCO)ccc1NCCO
active: [12] 3.87 µM | [13] 2.42 µM

O=C(O)C(F)(F)OC(F)(F)C(F)(F)OC(F)(F)C(F)(F)C(F)(F)C(F)(F)F
inactive: [11] | [1] | [2] | [3] | [4] | [5]
active: [5] 30 µM

COc1ccccc1NC(=O)CC(C)=O
inactive: [11] | [1] | [2] | [3] | [4] | [5]

C#C[C@]1(O)CC[C@H]2[C@@H]3CCc4cc(O)ccc4[C@H]3CC[C@@]21C
active: [11] 5.56 µM | [5] 5.5 µM | [13] 6.68 µM and 7.82 µM and 6.49 µM | [7] 1.02 µM and 2.09 µM and 1.18 µM | [9] 785 nM and 1.44 µM and 680 nM | [16] 2.5 µM and 2.81 µM and 1.76 µM | rat CYP2C6, gene 293989 1.43 µM and 2.55 µM and 1.67 µM
inactive: [1] | [2] | [3] | [4] | [14] | [15]

CC(=O)C1=C(C)[C@@H]2C[C@@]3(C1)[C@H](C)CC[C@H]3C2(C)C
inactive: [6]

COC(=O)c1ccc(C(=O)OC)cc1
inactive: [11] | [1] | [2] | [3] | [4] | [5]

O=C(c1ccc(OCCN2CCCCC2)cc1)c1c(-c2ccc(O)cc2)sc2cc(O)ccc12
inactive: [17]
active: [11] 30.7 µM | [1] 37.4 µM | [2] 34.7 µM | [3] 26.2 µM | [4] 28.9 µM | [5] 24.1 µM | [6] 4.25 µM [middle of 4 runs] | [14] 6.33 µM

O=S1(=O)CC(Cl)(Cl)C(Cl)(Cl)C1
active: [11] 0.807 µM | [1] 0.224 µM | [2] 2.75 µM | [3] 0.515 µM | [4] 0.337 µM | [5] 0.655 µM | [12] 4.55 µM | [17] 0.431 µM

CCCCC/C=C\C=C\C(=O)OCC
active: [6] 15.6 µM

CCCCCCCCOC(=O)c1ccc(O)cc1
active: [6] 7.86 µM

c1ccc(OCCOc2ccccc2)cc1
inactive: [11] | [1] | [2] | [3] | [4] | [5]

C=C(C)C(=O)OCCC(F)(F)C(F)(F)C(F)(F)C(F)(F)C(F)(F)C(F)(F)C(F)(F)C(F)(F)F
inactive: [11] | [1] | [2] | [3] | [4] | [5]

CCOC(=O)CCCCCCCCC(=O)OCC
inactive: [11] | [1] | [2] | [3] | [4] | [5]

CCCCN(CCO)CCO
inactive: [11] | [1] | [2] | [3] | [4] | [5]

C=C(C)C(N)=O
inactive: [11] | [1] | [2] | [3] | [4] | [5] | [18]

CC(=O)OC(C)(C)C
inactive: [6]

CC/C(=C(\c1ccccc1)c1ccc(OCCN(C)C)cc1)c1ccccc1
active: [11] 10.4 µM and 10.1 µM | [1] 11.6 µM and 12.5 µM | [2] 14.1 µM and 11.3 µM | [3] 6.22 µM and 6.86 µM | [4] 18.3 µM and 7.16 µM | [5] 10.3 µM and 9.96 µM
inactive: [6] | [15] | [17]

CCCO[Si](OCCC)(OCCC)OCCC
inactive: [11] | [1] | [2] | [3] | [4] | [5]

Nc1ccc(N)c([N+](=O)[O-])c1
inactive: [11] | [1] | [2] | [4] | [5]

c1ccc(Sc2ccccc2)cc1
active: [11] 8 µM | [1] 30.2 µM | [2] 34.5 µM | [3] 33.9 µM | [4] 20 µM | [5] 31.7 µM

OCCN1CCOCC1
inactive: [11] | [1] | [2] | [3] | [4] | [5]

c1ccc2c(c1)-c1ccc3ccc4cccc5cc-2c1c3c45
inactive: [11] | [1] | [2] | [3] | [4] | [5]
